According to PubChem BioAssay:
Activity calls are given as the source filed them. Rule as the data show it: active = inhibition above about 36%; inactive = the rest.

tested on: transactivating tegument protein VP16 (Human herpesvirus 1); test: VP16 transactivation reporter inhibitors, counter-screen for SRC2 inhibitor project, cell-based, luminescence, single concentration (AID 652007); conditions: cell-based VP16 transactivation luciferase reporter, at 8.9 µM, stronger effect = higher value

Structure (SMILES) | inhibition
O=C(Nc1ccc(N2CCN(C(=O)c3ccco3)CC2)c(Cl)c1)c1cc2ccccc2o1 | 53.3% (active)
O=C(CCl)Nc1ccc(Oc2cnc3ccccc3n2)cc1 | 19.5% (inactive)
CCn1c(Oc2cccc(Br)c2)nc2c1c(=O)n(C)c(=O)n2C | -33.4% (inactive)
CCn1ccnc1CN(C)Cc1cn[nH]c1-c1ccc(F)cc1F | -19.6% (inactive)
O=C1CCC2S/C(=C/Nc3ccc(C(F)(F)F)cc3)C(=O)N12 (centres undefined) | 3.33% (inactive)
Cc1ccc(Oc2ccc(C(=O)NCc3ccncc3)cc2)cc1 | 7.11% (inactive)
Cc1ccc(-c2cc(C(=O)NCCCN3CCOCC3)no2)cc1 | -12.9% (inactive)
Cc1sc2ncnc(NC3CCN(Cc4ccccc4)CC3)c2c1C | 14.3% (inactive)
Cc1ncc(CO)c(/C=N/Nc2ccc(C(F)(F)F)cn2)c1O | 8.88% (inactive)
COc1cccc(N2CCN(c3c(C#N)c(C(F)(F)F)nn3C)CC2)c1 | -6.45% (inactive)
CC(=O)Nc1ccc(OCC(=O)Nc2ccc(Cl)c(S(=O)(=O)N3CCOCC3)c2)cc1 | -7.09% (inactive)
c1cn(-c2ncnc3sc4c(c23)CCCC4)cn1 | -1.75% (inactive)
Cc1ccc(C(=O)C(C(=O)/C=C/c2ccccc2)=C2SCCCS2)cc1 | 42.6% (active)
CC(C)CCNC(=O)c1sc2ccc(S(=O)(=O)N3CCCCC3)cc2c1N | 7.45% (inactive)
CCOC(=O)C1CCN(C(=O)c2ccc(OCC(=O)Nc3cccc(C(F)(F)F)c3)c(OC)c2)CC1 | 24.1% (inactive)
CC1CCN(c2ccc(-c3cccc(NC(=O)C(F)(F)F)c3)nn2)CC1 | -9.14% (inactive)
CC(C)(C)c1cc(/C=N/O)cc(C(C)(C)C)c1O | -7.33% (inactive)

Structure (SMILES) | inhibition
C=C1C(=O)C23C(O)C1CCC2C12COC3(O)C(O)C1C(C)(C)CCC2O (centres undefined) | 2.43% (inactive)
COc1ccc(CNc2ncc(-c3ccc(F)cc3)n2C)c2ccccc12 | 24.8% (inactive)
O=C(Nc1ccc(OCc2ccccc2Cl)cc1)c1cccnc1 | 27% (inactive)
COc1ccc(S(=O)(=O)N2CCOCC2)cc1NC(=O)CCNC(=O)c1ccc(Br)cc1 | 2.56% (inactive)
c1ccc2c(-c3cccc4nccn34)cncc2c1 | 5.09% (inactive)
Cc1cc(Nc2cccc(Cl)c2)nc(NCc2ccccc2)n1 | -3.2% (inactive)
CN(C)S(=O)(=O)N1CCC(Oc2cccc(C(=O)NC3CCCCC3)c2)CC1 | 4.19% (inactive)
Cc1noc(/C=C/c2ccco2)c1S(=O)(=O)N1CCC(C(=O)Nc2ccc(Cl)cn2)CC1 | 17.2% (inactive)
CN(c1ccc(C(=O)N2CCN(Cc3ccc4c(c3)OCO4)CC2)cc1)S(=O)(=O)c1ccccc1 | 31% (inactive)
COc1ccc(-c2noc(CCCCC(=O)N3CCN(c4cc(C)ccc4C)CC3)n2)cc1 | 29.6% (inactive)
Cc1ccc(-c2nnc(SCC(=O)Nc3ccccc3F)o2)cc1 | 19.4% (inactive)
COCCNC(=O)c1c[nH]c2ccc(S(=O)(=O)N3CCc4ccccc43)cc2c1=O | 20.1% (inactive)
C=C1C(=O)C23CCC4C(C)(C(=O)OC)CCCC4(C)C2CCC1(O)C3 (centres undefined) | 83.1% (active)
Cc1cc(NC(=O)Cc2ccccc2)c2ccccc2n1 | 9.96% (inactive)
O=C(Nc1ccc2c(c1)OCCO2)c1[nH]c(C(F)(F)F)nc1-c1ccccc1 | -38.1% (inactive)
O=S(=O)(Nc1ccc2c(c1)OCCO2)c1cccc2nsnc12 | -9.03% (inactive)
COc1ccc2c(=O)cc(-c3ccncc3)oc2c1OC | -15.8% (inactive)
